Measured values from PubChem BioAssay (NCI).
The panel holds about 83,000 compounds, 20% with a hit somewhere; the sample as a whole holds those more often.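 96-well plates, one dose, 48 hours. Percent growth reported; active if below 10.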 The source made the active and inactive calls.

Columns and labels:
Experiment in all cases: NCI-60 one-dose screen, 48 h (100 = growth as untreated, 0 = no growth, -100 = all killed)
Details in all cases: 10 µM unless noted
NCI-H23 lung = tested on: NCI-H23 lung
NCI-H226 lung = tested on: NCI-H226 lung
NCI-H460 lung = tested on: NCI-H460 lung
HOP-92 NSCLC = tested on: HOP-92 NSCLC
NCI-H522 lung = tested on: NCI-H522 lung
A549/ATCC NSCLC = tested on: A549/ATCC NSCLC
786-0 renal = tested on: 786-0 renal
COLO 205 colon = tested on: COLO 205 colon
HOP-62 NSCLC = tested on: HOP-62 NSCLC

SMILES	growth (NCI-H23 lung)	growth (NCI-H226 lung)	growth (NCI-H460 lung)	growth (HOP-92 NSCLC)	growth (NCI-H522 lung)	growth (A549/ATCC NSCLC)	growth (786-0 renal)	growth (COLO 205 colon)	growth (HOP-62 NSCLC)
O=NN(c1ccccc1)c1ccccc1	98.3% (inactive)	95% (inactive)	102% (inactive)	88.1% (inactive)	105% (inactive)	96% (inactive)	105% (inactive)	110% (inactive)	–
O=C(Cc1ccccc1)c1ccccc1	94.5% (inactive)	102% (inactive)	98.9% (inactive)	88.1% (inactive)	103% (inactive)	107% (inactive)	102% (inactive)	102% (inactive)	98.5% (inactive)
CC/C(=C(\c1ccc(OCCN2CCOCC2)cc1)c1ccc(OC(=O)Cc2ccccc2)cc1)c1ccc(Cl)cc1	104% (inactive)	106% (inactive)	106% (inactive)	94.4% (inactive)	92.8% (inactive)	101% (inactive)	107% (inactive)	120% (inactive)	103% (inactive)
CN1CCC2(CC1)C(C#N)C(=O)NC(=O)C2C#N (configuration not stated)	–	96.1% (inactive)	106% (inactive)	109% (inactive)	110% (inactive)	95.9% (inactive)	104% (inactive)	109% (inactive)	94.3% (inactive)
CC[C@H](C)[C@H](NC(=O)[C@H]1CCCCN1C)C(=O)N(C)[C@H](C(=O)NC12CC(C(=O)N[C@@H](Cc3ccccc3)C[C@H](C)C(=O)OC)(C1)C2)C(C)C	97.7% (inactive)	98.8% (inactive)	101% (inactive)	98.4% (inactive)	74.2% (inactive)	92% (inactive)	103% (inactive)	110% (inactive)	92.8% (inactive)
N#Cc1ccc(Cl)cc1	111% (inactive)	109% (inactive)	122% (inactive)	–	–	103% (inactive)	108% (inactive)	117% (inactive)	105% (inactive)
Cc1cc(N(CCCl)CCCl)ccc1C=Nc1ccc(-c2csc(-c3ccccc3)n2)cc1	66.6% (inactive)	58.5% (inactive)	33.1% (inactive)	59.4% (inactive)	102% (inactive)	67.2% (inactive)	59.2% (inactive)	88.9% (inactive)	79.3% (inactive)
N#CC(C#N)=C(C#N)C#N	106% (inactive)	101% (inactive)	106% (inactive)	–	–	99.9% (inactive)	101% (inactive)	114% (inactive)	108% (inactive)
CC[C@H](C)[C@H]1O[C@]2(C=C[C@@H]1C)C[C@@H]1C[C@@H](C/C=C(\C)[C@@H](O[C@H]3C[C@H](OC)[C@@H](O[C@H]4C[C@H](OC)[C@@H](NC)[C@H](C)O4)[C@H](C)O3)[C@@H](C)/C=C/C=C3\CO[C@@H]4[C@H](O)C(C)=C[C@@H](C(=O)O1)[C@]34O)O2	-68.8% (active)	-75.2% (active)	-77.4% (active)	-33.8% (active)	-70.3% (active)	-51.6% (active)	-88.4% (active)	-71.6% (active)	-60.9% (active)
CCOC(=O)c1cncn1C(C)c1ccccc1 (configuration not stated)	118% (inactive)	105% (inactive)	118% (inactive)	95.8% (inactive)	94.3% (inactive)	103% (inactive)	97% (inactive)	109% (inactive)	97.7% (inactive)
C[C@]12CCc3sc(Nc4ccc(O)cc4)nc3C1=CC[C@@H]1[C@@H]2CC[C@]2(C)C(=O)CC[C@@H]12	70.2% (inactive)	103% (inactive)	65.6% (inactive)	126% (inactive)	-55.2% (active)	79.3% (inactive)	-3.03% (active)	38.5% (inactive)	92.7% (inactive)
O=NN1CCCCC1	104% (inactive)	109% (inactive)	116% (inactive)	110% (inactive)	–	102% (inactive)	103% (inactive)	107% (inactive)	102% (inactive)
Nc1ccc(S(=O)(=O)F)cc1	108% (inactive)	–	111% (inactive)	110% (inactive)	96.1% (inactive)	102% (inactive)	94.7% (inactive)	112% (inactive)	109% (inactive)
COC(=O)C1=CO[C@@H](C)[C@@H]2CN3CCc4c([nH]c5cc(OC)ccc45)[C@@H]3C[C@H]12	95.9% (inactive)	94.5% (inactive)	99.7% (inactive)	78% (inactive)	–	95.8% (inactive)	108% (inactive)	101% (inactive)	113% (inactive)
